# Compounds without any hit were thinned out: in the full panel of roughly 83,000, 20% have a hit.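 In brief: 96-well plates, 48 h treatment, single concentration, percent growth endpoint.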 Values without a mark were called inactive. Calls of active or inactive are those of the source. How the source made its calls: active means growth percent below 10; inactive means the rest.
# Assays:
# Experiment in all cases: NCI-60 one-dose screen, 48 h (100 = growth as untreated, 0 = no growth, -100 = all killed)
# Settings in all cases: 10 µM unless noted
# SR leukemia = test system: SR leukemia
# RPMI-8226 leukemia = test system: RPMI-8226 leukemia
# OVCAR-8 ovarian = test system: OVCAR-8 ovarian
# OVCAR-5 ovarian = test system: OVCAR-5 ovarian
# OVCAR-4 ovarian = test system: OVCAR-4 ovarian
# SK-OV-3 ovarian = test system: SK-OV-3 ovarian
# OVCAR-3 ovarian = test system: OVCAR-3 ovarian
# HS 578T breast = test system: HS 578T breast
# NCI/ADR-RES ovarian = test system: NCI/ADR-RES ovarian
# T-47D breast = test system: T-47D breast
# BT-549 breast = test system: BT-549 breast
# MDA-MB-435 melanoma = test system: MDA-MB-435 melanoma
# SW-620 colon = test system: SW-620 colon
# MCF7 breast = test system: MCF7 breast
# HCT-116 colon = test system: HCT-116 colon
# HCC-2998 colon = test system: HCC-2998 colon
# KM12 colon = test system: KM12 colon
# IGROV1 ovarian = test system: IGROV1 ovarian
Compound,growth (SR leukemia),growth (RPMI-8226 leukemia),growth (OVCAR-8 ovarian),growth (OVCAR-5 ovarian),growth (OVCAR-4 ovarian),growth (SK-OV-3 ovarian),growth (OVCAR-3 ovarian),growth (HS 578T breast),growth (NCI/ADR-RES ovarian),growth (T-47D breast),growth (BT-549 breast),growth (MDA-MB-435 melanoma),growth (SW-620 colon),growth (MCF7 breast),growth (HCT-116 colon),growth (HCC-2998 colon),growth (KM12 colon),growth (IGROV1 ovarian)
N#CCC1=NC(c2cccs2)=Nc2ccccc2S1,91.5%,65.7%,95.9%,86.6%,93.8%,76.4%,95.3%,96.2%,98%,69.7%,86.6%,105%,97.8%,96.8%,80.8%,92.5%,94.9%,
O=C(Cn1cc(CN2C(=O)c3ccccc3S2(=O)=O)nn1)Nc1cccc(Cl)c1,113%,104%,113%,112%,109%,79.3%,,,93.1%,97%,133%,100%,102%,92.5%,98.8%,93.5%,104%,108%
C/C(=N\O)C(=O)NCCCCCC(=O)Nc1ccccc1,104%,106%,96.2%,106%,103%,102%,,114%,103%,86.5%,88.6%,101%,104%,95.1%,100%,101%,103%,111%
CC(C)[C@@]12C[C@@H](OC(=O)COC(=O)c3ccccc3)[C@@](C)(O1)[C@@H]1CC[C@@H](C)[C@H]1[C@@H]2OC(=O)/C=C/c1ccccc1,78.6%,85.3%,31.7%,95.7%,87.2%,88.1%,94.8%,-14.4% (active),25.2%,60.1%,22.9%,99.8%,100%,81.9%,83.6%,97.2%,94.9%,
O=C1NC(=C(Cl)Cl)/C(=N/S(=O)(=O)NCCc2c[nH]c3ccccc23)N1,53.3%,14.8%,92.9%,48.3%,58.6%,62.2%,-25.8% (active),27.3%,67.9%,47.1%,9.16% (active),25.1%,54.3%,14.2%,34.9%,98.3%,-4.6% (active),
COc1ccc(C/C(C)=C(/c2ccc(OCCN3CCCCCC3)cc2)c2ccc(OC(=O)NCc3ccccc3)cc2)cc1,-43.2% (active),52.8%,92.4%,91.5%,76%,95.3%,,75%,86.8%,50.8%,100%,95.3%,81.4%,29.9%,64.7%,89.1%,80.9%,93%
O=C(/C=C/c1ccccc1)Nc1ncc(Cc2ccccc2)s1,15.3%,20.2%,23.7%,18.5%,14.1%,15.4%,-34.1% (active),10.4%,2.68% (active),26.1%,42.9%,-40.9% (active),24.6%,17.2%,11.6%,11.9%,6.06% (active),
CC/C=C\C/C=C/C=C1/C(=O)C=C[C@@H]1C/C=C\CCCC(=O)OC,5.21% (active),1.81% (active),13.2%,63.8%,85.4%,110%,11.1%,11.9%,73.5%,16.7%,-21.9% (active),-39.3% (active),-14.3% (active),18.6%,-76.1% (active),62%,20.4%,
O=C1NC(=Nc2ccc(O)cc2)S/C1=C\c1cccs1,11.6%,2.94% (active),48.5%,84.5%,48.8%,62.6%,8.01% (active),32.6%,32.1%,32.5%,35.8%,-24.7% (active),27.2%,11.8%,32.9%,59%,13.9%,
CCNC(=O)Oc1ccc(/C(=C(/C)Cc2ccc(OC)cc2)c2ccc(OCCN3CCCC3)cc2)cc1,6.92% (active),44%,89.8%,83.8%,74.1%,88%,77.5%,70.9%,85.9%,42.7%,85.9%,61.2%,81.4%,29%,44%,71.2%,71.5%,
C=CC1(C)C(O[Si](C)(C)C(C)(C)C)CC2C3OC(=O)NC31c1cccc3c1[C@H](C(=O)N3C)C2(C)C (stereo not given in full),24.4%,7.41% (active),55.1%,75.8%,55.1%,86.6%,52.7%,79.2%,60.5%,23.8%,53.8%,56.2%,64.6%,27.7%,38.6%,69.1%,50.5%,
O=C1/C(=C/c2ccccc2)CN(C(=O)c2cccnc2)C/C1=C\c1ccccc1,4.69% (active),-19.6% (active),12.4%,10.8%,43.8%,40.2%,-16.2% (active),21.4%,18.7%,9% (active),-53.3% (active),-27.7% (active),-54.4% (active),0.394% (active),-87.6% (active),-83.5% (active),-40.1% (active),
COc1cccc(/C=C2\COc3ccc(O)cc3C2=O)c1,5.49% (active),-24.8% (active),80.7%,101%,95%,114%,78.4%,91.1%,89.9%,47.5%,78%,52.8%,18.1%,4.96% (active),32.8%,115%,43.7%,
CN(C)c1ccc(C(=NO)c2ccc(N(C)C)cc2)cc1,12.7%,49.5%,39.4%,81.4%,71.3%,57.7%,-15.1% (active),51.1%,13.4%,45.8%,53.4%,-43.2% (active),13.4%,32.6%,18.5%,58.6%,13.6%,
O=c1[nH]c(-c2ccc(Cl)cc2)cn1-c1ccc(-n2cc(-c3ccc(Cl)cc3)[nH]c2=O)cc1,98%,123%,92%,104%,98.5%,97.5%,,102%,108%,89.1%,110%,98.8%,,99.8%,101%,106%,106%,102%
O=C(NCc1ccccc1O)c1cccc2ccccc12,64.9%,38.6%,89.8%,108%,72.7%,89.5%,56.4%,66.5%,79.2%,59.7%,68.8%,76.9%,87.6%,83.9%,69.1%,89.9%,85%,

# From PubChem BioAssay (NCI)
